In PubChem BioAssay (NCATS):
Active and inactive are the calls of the source. Calls follow the shape of the dose curve; as a rule, active = well fitted curve in the direction sought with a large enough effect; inconclusive = small, poorly fitted or top-dose-only effect, or another doubt; inactive = no such curve, though single readings can be large or run the other way.

The molecules below were run against Hexokinase-4 (Homo sapiens) + Glucokinase regulatory protein (Homo sapiens) (UniProt P35557+Q14397) (assay: qHTS assay for inhibitors of recombinant human GCK-GKRP interaction: Diaphorase-coupled assay (AID 743205)). Conditions: G6PDH/diaphorase resorufin fluorescence; series mostly up to 57.5 µM; activity change, positive = activation: at the top concentration.
Procedure, shortened: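 Compounds pre-incubated 20 min with substrate, then 10 nM GST-GCK with 10 nM FLAG-GKRP added. GCK activity coupled via G6PDH and diaphorase to resorufin (5 mM glucose, 0.4 mM ATP, 0.15 mM NADP+, pH 7.6), read kinetically over 30 minutes at Ex 525/Em 590 nm.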

Sequence of Hexokinase-4 (Homo sapiens) + Glucokinase regulatory protein (Homo sapiens) (P35557 whole entry, looked up): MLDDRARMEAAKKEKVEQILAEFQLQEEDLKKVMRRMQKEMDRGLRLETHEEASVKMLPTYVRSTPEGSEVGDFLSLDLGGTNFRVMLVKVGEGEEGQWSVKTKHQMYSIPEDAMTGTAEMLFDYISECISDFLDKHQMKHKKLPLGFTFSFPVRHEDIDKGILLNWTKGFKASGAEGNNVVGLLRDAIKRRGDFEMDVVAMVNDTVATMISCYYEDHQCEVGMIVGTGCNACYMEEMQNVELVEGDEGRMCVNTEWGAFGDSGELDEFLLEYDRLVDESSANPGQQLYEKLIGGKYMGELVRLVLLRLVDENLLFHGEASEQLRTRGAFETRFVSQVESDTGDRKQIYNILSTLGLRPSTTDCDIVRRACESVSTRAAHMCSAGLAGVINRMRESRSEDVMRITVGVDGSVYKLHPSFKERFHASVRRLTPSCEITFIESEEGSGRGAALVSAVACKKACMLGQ
Sequence of Hexokinase-4 (Homo sapiens) + Glucokinase regulatory protein (Homo sapiens) (Q14397 whole entry, looked up): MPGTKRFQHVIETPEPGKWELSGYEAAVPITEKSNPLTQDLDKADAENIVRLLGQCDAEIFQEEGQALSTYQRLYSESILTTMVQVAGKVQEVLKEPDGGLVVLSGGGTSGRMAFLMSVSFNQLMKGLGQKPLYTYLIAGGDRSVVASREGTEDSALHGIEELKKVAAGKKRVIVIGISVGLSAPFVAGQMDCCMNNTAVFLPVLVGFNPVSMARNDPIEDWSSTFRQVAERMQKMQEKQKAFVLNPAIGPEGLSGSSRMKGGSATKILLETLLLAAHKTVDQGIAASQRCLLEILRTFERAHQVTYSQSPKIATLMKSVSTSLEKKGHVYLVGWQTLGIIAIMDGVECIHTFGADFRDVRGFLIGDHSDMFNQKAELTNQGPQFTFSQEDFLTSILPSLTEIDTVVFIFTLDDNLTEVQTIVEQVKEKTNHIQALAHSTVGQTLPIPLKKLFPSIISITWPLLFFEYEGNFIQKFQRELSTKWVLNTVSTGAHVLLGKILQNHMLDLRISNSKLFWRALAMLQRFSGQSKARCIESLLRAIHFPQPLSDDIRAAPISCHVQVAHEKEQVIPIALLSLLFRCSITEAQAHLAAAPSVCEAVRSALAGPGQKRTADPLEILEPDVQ

Structure (SMILES)	activity change, positive = activation	outcome
NC1CCN(c2cccc(Cl)n2)CC1	-6.03% (inactive)	–
CC(C)C(=O)c1c(C(C)C)nn2ccccc12	-0.716% (inactive)	–
CC(C)(C)[C@]1(O)CCN2C[C@H]3c4ccccc4CCc4cccc(c43)[C@@H]2C1	–	inactive
CCCCCCCCCCCCCCCC(=O)NCCO	-2.5% (inactive)	–
Cc1cc(N)c2ccccc2[n+]1CCCCCCCCCC[n+]1c(C)cc(N)c2ccccc21	-10.3% (inactive)	–
CCCn1cnc2c1c(=O)n(CCCCC(C)=O)c(=O)n2C	-2.69% (inactive)	–
CC[C@H]1CN2CCc3cc(OC)c(OC)cc3[C@@H]2C[C@@H]1C[C@H]1NCCc2cc(OC)c(OC)cc21	-2.07% (inactive)	–
CN(C)CC[C@@H](c1ccc(Cl)cc1)c1ccccn1	0.426% (inactive)	–
CCN(CC)CCCC(C)Nc1c2ccc(Cl)cc2nc2ccc(OC)cc12 (centres undefined)	-4.3% (inactive)	–
CNCCCC1c2ccccc2C=Cc2ccccc21	0.261% (inactive)	–
CSc1ccc2c(c1)N(CCC1CCCCN1C)c1ccccc1S2 (centres undefined)	8.06% (inactive)	–
CC(C)(C)c1onc(OCP(=O)(O)O)c1CC(N)C(=O)O (centres undefined)	–	inactive
C[C@](N)(Cc1ccc(O)cc1)C(=O)O	-1.14% (inactive)	–
CCN(CC)CCNC(=O)c1cc(Cl)c(N)cc1OC	-6.85% (inactive)	–
CCN(CC)C(C)CN1c2ccccc2Sc2ccccc21 (centres undefined)	-6.68% (inactive)	–
CC1=C(CC(=O)O)c2cc(F)ccc2/C1=C\c1ccc(S(C)(=O)=O)cc1	-5.04% (inactive)	–
O=C1N=C(O)CN1/N=C/c1ccc(-c2ccc([N+](=O)[O-])cc2)o1	-0.0482% (inactive)	–
C=Cc1c(C)c2cc3[nH]c(cc4nc(cc5nc(cc1[nH]2)C(C)=C5CCC(=O)O)C(CCC(=O)O)=C4C)c(C)c3C=C	-32.5% (inactive)	–
OCCN1CCN(CCCN2c3ccccc3Sc3ccc(Cl)cc32)CC1	-11.4% (inactive)	–
